Common to all, as to conditions: mRNA level, 48 h; actives raise or lower the signal
Read-out in assay [1]: Glutamate-cysteine ligase catalytic (GCLC), GCLC (gene 2729)
Kind of assay: LTEA_HepaRG_GCLC: Life Technologies and Expression Analysis (LTEA) Assay for Glutamate-cysteine ligase catalytic (GCLC) using HepaRG (AID 2283498). A digest of the protocol: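 HepaRG, 48 h exposure, 8-pt half-log series from 100 uM, 0.5% DMSO vehicle; TaqMan qRT-PCR for GCLC mRNA, housekeeping-normalized; bidirectional curve fit vs DMSO baseline.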

Read-out in assay [2]: growth arrest and DNA damage 45 (GADD45G), GADD45G (gene 10912)
In words: LTEA_HepaRG_GADD45G: Life Technologies and Expression Analysis (LTEA) Assay for growth arrest and DNA damage 45 (GADD45G) using HepaRG (AID 2283499). The method in brief: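 Differentiated human HepaRG cells, 48 h post-plating, exposed 48 h in serum-free induction medium to 8 half-log concentrations (top 100 uM, 0.5% DMSO) in duplicate. GADD45G mRNA measured by Fluidigm TaqMan qRT-PCR, normalized to ACTB, GAPDH, POLR2A; bidirectional fit versus DMSO.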

Read-out in assay [3]: Glutamate-cysteine ligase regulatory (GCLM), GCLM (gene 2730)
Kind of assay: LTEA_HepaRG_GCLM: Life Technologies and Expression Analysis (LTEA) Assay for Glutamate-cysteine ligase regulatory (GCLM) using HepaRG (AID 2283500). The method in brief: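 Endpoint is GCLM transcript level by qRT-PCR, normalized to three housekeeping genes, after 48 h chemical exposure of human HepaRG cells (0.5% DMSO vehicle, top 100 uM, half-log dilutions). Fitting was bidirectional relative to DMSO.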

Read-out in assay [4]: Glutathione S-transferase M3 (GSTM3), GSTM3 (gene 2947)
In words: LTEA_HepaRG_GSTM3: Life Technologies and Expression Analysis (LTEA) Assay for Glutathione S-transferase M3 (GSTM3) using HepaRG (AID 2283501). The method in brief: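 Differentiated human HepaRG cells were exposed in duplicate for 48 h in serum-free induction medium, 8 points from 100 uM top in half-log steps, 0.5% DMSO. GSTM3 mRNA was measured by TaqMan qRT-PCR, normalized to ACTB, GAPDH and POLR2A; bidirectional fit versus DMSO.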

Read-out in assay [5]: Heat shock 70 kDa protein 1 (HSPA1A), gene 3303
In words: LTEA_HepaRG_HSPA1A: Life Technologies and Expression Analysis (LTEA) Assay for Heat shock 70 kDa protein 1 (HSPA1A) using HepaRG (AID 2283502). The method in brief:
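Cells were plated and cultured for 48 h, then switched to serum-free induction medium. Chemicals were added at eight half-log concentrations up to 100 uM for 48 h. RNA was then isolated and HSPA1A measured by qRT-PCR with bidirectional curve fitting against DMSO.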

Read-out in assay [6]: Hypoxia-inducible factor 1-alpha (Homo sapiens) (UniProt Q16665)
In words: LTEA_HepaRG_HIF1A: Life Technologies and Expression Analysis (LTEA) Assay for Hypoxia-inducible factor 1 (HIF1A) Trancription factor using HepaRG (AID 2283503). A digest of the protocol:
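HIF1A transcript level read by qRT-PCR (ACTB, GAPDH, POLR2A normalization) after 48 h chemical exposure of HepaRG cultures. Eight half-log concentrations, top 100 uM, 0.5% DMSO vehicle, duplicates; bidirectional curve fit against DMSO baseline.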

Read-out in the next assay: HGF (gene 3082)
Kind of assay: LTEA_HepaRG_HGF: Life Technologies and Expression Analysis (LTEA) Assay for Hepatocyte Growth Facto (HGF) using HepaRG (AID 2283505). The method in brief:
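Differentiated HepaRG cells in serum-free induction medium exposed 48 h in duplicate, 8 half-log concentrations from 100 uM in 0.5% DMSO. HGF mRNA by qRT-PCR, normalised to ACTB, GAPDH, POLR2A; bidirectional fitting.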

Read-out in assay [7]: Insulin Like Growth Factor 1 (IGF1), IGF1 (gene 3479)
Kind of assay: LTEA_HepaRG_IGF1: Life Technologies and Expression Analysis (LTEA) Assay for Insulin Like Growth Factor 1 (IGF1) using HepaRG (AID 2283506). The method in brief: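 Cells are thawed, plated and cultured 48 h, then exposed in duplicate to chemical (highest 100 uM, half-log steps, 0.5% DMSO) for another 48 h. Total RNA is analysed by Fluidigm qRT-PCR for IGF1 expression relative to vehicle.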

Read-out in assay [8]: Intercellular Adhesion Molecule 1 (ICAM1), ICAM1 (gene 3383)
In words: LTEA_HepaRG_ICAM1: Life Technologies and Expression Analysis (LTEA) Assay for Intercellular Adhesion Molecule 1 (ICAM1) using HepaRG (AID 2283507). A digest of the protocol: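 Differentiated human HepaRG cells in serum-free induction medium exposed 48 h in duplicate to 8 half-log concentrations (top 100 uM, 0.5% DMSO). ICAM1 mRNA quantified by TaqMan qRT-PCR, normalized to ACTB, GAPDH and POLR2A; bidirectional fitting versus DMSO.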

Read-out in assay [9]: Insulin-like growth factor-binding protein 1 (IGFBP1), IGFBP1 (gene 3484)
In words: LTEA_HepaRG_IGFBP1: Life Technologies and Expression Analysis (LTEA) Assay for Insulin-like growth factor-binding protein 1 (IGFBP1) using HepaRG (AID 2283508). The method in brief:
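HepaRG cells, plated 48 h then switched to serum-free induction medium, exposed in duplicate for 48 h to 8-point half-log series from 100 uM in 0.5% DMSO. mRNA measured by qRT-PCR, normalized to ACTB/GAPDH/POLR2A; bidirectional fit versus DMSO.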

Read-out in assay [10]: Interleukin 6 (IL6), IL6 (gene 3569)
In words: LTEA_HepaRG_IL6: Life Technologies and Expression Analysis (LTEA) Assay for Interleukin 6 (IL6) using HepaRG (AID 2283509). A digest of the protocol:
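qRT-PCR read-out of IL6 transcript, normalized to three housekeeping genes, after 48 h chemical exposure of HepaRG cells; 8-point half-log series, top 100 uM, 0.5% DMSO vehicle. Bidirectional curve fitting against DMSO baseline.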

Read-out in assay [11]: Interleukin 6 Receptor (IL6R), IL6R (gene 3570)
Kind of assay: LTEA_HepaRG_IL6R: Life Technologies and Expression Analysis (LTEA) Assay for Interleukin 6 Receptor (IL6R) using HepaRG (AID 2283510). The method in brief:
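Cells were thawed, plated and cultured 48 h, then medium was changed to serum-free induction medium. Chemicals were added in duplicate (100 uM top, half-log steps, 0.5% DMSO) for 48 h. Lysates were analyzed by qRT-PCR for IL6R expression.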

Read-out in assay [12]: Potassium channel subfamily K member 1 (KCNK1), KCNK1 (gene 3775)
Kind of assay: LTEA_HepaRG_KCNK1: Life Technologies and Expression Analysis (LTEA) Assay for Potassium channel subfamily K member 1 (KCNK1) using HepaRG (AID 2283511). The method in brief:
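HepaRG, 48 h exposure, 8-pt half-log series top 100 uM, 0.5% DMSO vehicle, duplicates. Readout: KCNK1 transcript by qRT-PCR (Fluidigm array), housekeeping-normalized; bidirectional curve fit relative to DMSO baseline.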

Read-out in assay [13]: Keratin 19 (KRT19), KRT19 (gene 3880)
Kind of assay: LTEA_HepaRG_KRT19: Life Technologies and Expression Analysis (LTEA) Assay for Keratin 19 (KRT19) using HepaRG (AID 2283512). A digest of the protocol: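 Differentiated HepaRG cells in serum-free induction medium, exposed 48 h in duplicate to 8 half-log concentrations up to 100 uM in 0.5% DMSO. KRT19 mRNA by qRT-PCR, normalized to ACTB, GAPDH, POLR2A; bidirectional fit vs DMSO.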

Read-out in assay [14]: JUN Transcription Factor, JUN (gene 3725)
Kind of assay: LTEA_HepaRG_JUN: Life Technologies and Expression Analysis (LTEA) Assay for JUN Transcription Factor using HepaRG (AID 2283513). A digest of the protocol:
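Read-out is JUN transcript level by TaqMan qRT-PCR, normalized to ACTB, GAPDH and POLR2A, after 48 h chemical treatment of HepaRG cells. Concentration-response spanned eight half-log points up to 100 uM in 0.5% DMSO.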

Read-out in assay [15]: Lipase C (LIPC), LIPC (gene 3990)
In words: LTEA_HepaRG_LIPC: Life Technologies and Expression Analysis (LTEA) Assay for Lipase C (LIPC) using HepaRG (AID 2283514). The method in brief: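 HepaRG, 48 h exposure, 8-pt half-log series from 100 uM in 0.5% DMSO, duplicates. Readout: LIPC mRNA by Fluidigm qRT-PCR, housekeeping-normalized (ACTB/GAPDH/POLR2A). Gain or loss fitted bidirectionally against DMSO baseline.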

Read-out in assay [16]: Lipoprotein lipase (LPL), LPL (gene 4023)
Kind of assay: LTEA_HepaRG_LPL: Life Technologies and Expression Analysis (LTEA) Assay for Lipoprotein lipase (LPL) using HepaRG (AID 2283515). A digest of the protocol: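 HepaRG, 48 h exposure, 8-pt half-log dilutions from 100 uM, 0.5% DMSO vehicle, duplicates; qRT-PCR (Fluidigm array) of LPL mRNA vs housekeeping genes; bidirectional curve fit relative to DMSO baseline.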

Read-out in assay [17]: MicroRNA 122 (MIR122), gene 406906
In words: LTEA_HepaRG_MIR122: Life Technologies and Expression Analysis (LTEA) Assay for MicroRNA 122 (MIR122) using HepaRG (AID 2283516). Also: the transcript read is the microRNA miR-122. A digest of the protocol: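 Human liver HepaRG cultures receive test chemicals for 48 h at eight half-log concentrations from 100 uM. Expression is quantified by qRT-PCR with ACTB/GAPDH/POLR2A normalization and fitted bidirectionally against 0.5% DMSO.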

Read-out in assay [18]: matrix metalloproteinase-10 (MMP10), MMP10 (gene 4319)
In words: LTEA_HepaRG_MMP10: Life Technologies and Expression Analysis (LTEA) Assay for matrix metalloproteinase-10 (MMP10) using HepaRG (AID 2283517). A digest of the protocol:
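Transcript levels come from Fluidigm qRT-PCR normalized to three housekeeping genes, with curves fitted bidirectionally against 0.5% DMSO. Human HepaRG cells were dosed for 48 hours at concentrations up to 100 uM.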

The source made the active and inactive calls. The calls were made as follows: active = hit-call score of the fitted dose curve at least 0.9, where 1 is the maximum; inactive = score below 0.9.

Sequence of Hypoxia-inducible factor 1-alpha (Homo sapiens) (Q16665 whole entry, looked up): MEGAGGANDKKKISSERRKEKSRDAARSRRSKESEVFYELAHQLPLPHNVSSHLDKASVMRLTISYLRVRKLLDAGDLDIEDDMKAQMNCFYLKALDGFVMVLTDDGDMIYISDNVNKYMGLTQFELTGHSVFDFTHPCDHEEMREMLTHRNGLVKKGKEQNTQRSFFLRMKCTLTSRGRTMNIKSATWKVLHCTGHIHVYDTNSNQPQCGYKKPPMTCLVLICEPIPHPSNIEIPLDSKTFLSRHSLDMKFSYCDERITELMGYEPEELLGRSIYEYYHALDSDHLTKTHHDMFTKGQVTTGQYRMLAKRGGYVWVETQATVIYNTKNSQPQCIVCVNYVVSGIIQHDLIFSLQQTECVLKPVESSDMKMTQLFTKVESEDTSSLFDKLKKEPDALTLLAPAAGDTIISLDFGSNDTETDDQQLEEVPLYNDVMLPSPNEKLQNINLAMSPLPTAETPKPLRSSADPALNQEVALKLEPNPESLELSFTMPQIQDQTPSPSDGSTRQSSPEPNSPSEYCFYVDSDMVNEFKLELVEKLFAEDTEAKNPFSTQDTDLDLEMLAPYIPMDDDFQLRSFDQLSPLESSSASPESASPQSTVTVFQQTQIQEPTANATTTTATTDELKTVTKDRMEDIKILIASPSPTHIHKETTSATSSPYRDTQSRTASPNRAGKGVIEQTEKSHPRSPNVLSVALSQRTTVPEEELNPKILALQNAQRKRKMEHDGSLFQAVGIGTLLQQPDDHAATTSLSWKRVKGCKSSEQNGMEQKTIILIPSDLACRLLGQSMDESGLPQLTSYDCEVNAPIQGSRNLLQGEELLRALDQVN

With `CC1=C(C)S(=O)(=O)CCS1(=O)=O`, the AC50 is 70.6 µM (active) in assay [1]; 0.214 µM (active) in assay [3]; 77.1 µM (active) in assay [6]; 50 µM (active) in [7]; 76.6 µM (active) in assay [13]; 74.6 µM (active) in assay [14]. The AC50 is 85.8 µM (active) in assay [15], 75.3 µM (active) in assay [16] and 75.2 µM (active) in [17]. Also, the compound was called inactive (in assay [2]; in assay [4]; in assay [5]; with HGF (gene 3082); in assay [8]; in [9]). Besides, the compound was called inactive in assay [10], in assay [11], in assay [12] and in assay [18].
For `C/C=C/C=C/C(=O)O`, the concentration at half-maximal activity (AC50) in assay [1] is 0.256 µM (active). Further, the outcome (in assay [2]; in [3]; in [4]; in [5]; in assay [6]; in the assay with HGF (gene 3082)) was inactive. Further, the compound was called inactive in assay [7], in assay [9], in [10], in [11], in assay [12] and in assay [13]. Further, the outcome in assay [14], in assay [15], in assay [16], in assay [17] and in assay [18] was inactive.
With `CN(C)CCCN(C)CCCN(C)C`, the call in assay [1], in assay [2], in assay [3], in assay [4], in assay [5] and in [6] was inactive. Further, the compound was classed as inactive (with HGF (gene 3082); in assay [7]; in assay [9]; in assay [10]; in assay [11]; in assay [12]). The compound was called inactive in assay [13], in [14], in [15], in [16] and in [17].
As to `CO[C@@H]1COCC[C@@H]1N[C@@H]1CC[C@@](C(=O)N2CCc3ncc(C(F)(F)F)cc3C2)(C(C)C)C1`, the result in assay [1], in assay [2], in assay [3], in assay [4], in [5] and in [6] was inactive. Moreover, the outcome (with HGF (gene 3082); in assay [7]; in [8]; in [9]; in assay [10]; in [11]) was inactive. For the same compound, the call in [12], in assay [13], in assay [14], in assay [15], in assay [16] and in assay [17] was inactive.

These data come from PubChem BioAssay (EPA / NIEHS).
